# Measurements reported in PubChem BioAssay (EPA / NIEHS).
# Where “and” joins values, the source holds several entries; their conditions need not be identical. Equal values may be shown once. Inconclusive results are not listed. Calls of active or inactive are those of the source. Rule for the calls, unless noted: active = hit-call score of the fitted dose curve at least 0.9, where 1 is the maximum; inconclusive = response in the unintended direction; inactive = score below 0.9.
# Columns and labels:
# [1] = biological target: Nucleoli Translocation, AR (gene 367) (UniProt P10275); test: UPITT_HCI_U2OS_AR_TIF2_Nucleoli_Antagonist: University of Pittsburgh U2OS Androgen Receptor-Transcriptional Intermediary Factor 2 (AR-TIF2) Antagonism High Content Imaging Assay for Nucleoli Translocation (AID 2283997)
# Summary of the method: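 Measured quantity was AR-RFP fluorescence localized to nucleoli in engineered U2OS cells also bearing TIF2-GFP, acquired on automated high-content imagers. Primary testing used 20 uM compound; actives were confirmed in triplicate wells.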
# DIO1 (gene 1733) = test: CCTE_GLTED_hDIO1: CCTE's human Deiodinase 1 (DIO1) Inhibition Assay, Great Lakes Toxicology and Ecology Division (GLTED) Lab (AID 2283987);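 note: isolated human DIO1 enzyme in a cell-free setup rather than cells; enzyme activity read as free iodide liberated from substrate via Sandell-Kolthoff colorimetry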
# Summary of the method: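 Inhibition of human deiodinase 1 is scored as reduced iodide liberation after a 3 h enzyme–chemical incubation, detected colorimetrically by the Sandell-Kolthoff reaction against DMSO controls.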
# [2] = biological target: T1, Thyroid hormone receptor alpha (Rattus norvegicus) + Thyroid hormone receptor beta (Rattus norvegicus) (UniProt P18113+P63059); test: TOX21_TR_LUC_GH3_Agonist_Followup: Tox21 GH3 Thyroid Hormone Receptor Agonism Luciferase Follow-Up Assay (AID 2283939)
# Summary of the method: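 Rat GH3 cells (1,500/well) in serum-free assay medium, treated with 15-point series, 92 uM to 5 nM final, for 24 h at 37C. Luciferase via ONE-Glo luminescence; gain of signal fitted against DMSO, T3 positive control.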
# THRA (gene 7067) = THRA (gene 7067) (UniProt P10827); test: TOX21_TRA_COA_Agonist_Followup_ratio: Tox21 Thyroid Hormone Receptor alpha Agonism through Coactivator Recruitment Follow-Up Assay, Ratio (AID 2283948; active = hit-call score of the fitted dose curve at least 0.9, where 1 is the maximum; inactive = score below 0.9)
# Summary of the method: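 Follow-up specificity assay in which TRα ligand-binding domain, expressed as a GST fusion, recruits a fluorescein-labelled SRC-2 peptide. Energy transfer from a terbium anti-GST antibody gives the acceptor/donor ratio, fitted upward relative to DMSO.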
# THRB (gene 7068) [3] = biological target: THRB (gene 7068) (UniProt P10828); test: TOX21_TRB_BLA_Agonist_Followup_ratio: Tox21 Thyroid Hormone Receptor beta Agonism Beta-lactamase (BLA) Follow-Up Assay, Ratio (AID 2283954)
# Summary of the method: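 Human TRβ LBD–GAL4 DBD fusion in GeneBLAzer UAS-bla HEK293T cells; 11 concentrations in triplicate, 18 h at 37°C/5% CO2, T3 as agonist control. CCF4-AM substrate 2 h at room temperature; 460:530 nm ratio fitted for gain of signal versus DMSO.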
# [4] = TOX21_TRB_BLA_Agonist_Followup_viability: Viability Assessment in the Tox21 Thyroid Hormone Receptor beta Agonism Beta-lactamase (BLA) Follow-Up Assay (AID 2283956)
# Summary of the method: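 TRb-bla HEK293T cells (GAL4-DBD/human TRb LBD) in 2% charcoal-stripped FBS medium were exposed 18 h at 37C to 11 concentrations in triplicate. CellTiter-Glo ATP luminescence was read after 30 min at room temperature, with bidirectional fitting against DMSO.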
# THRB (gene 7068) [5] = biological target: THRB (gene 7068) (UniProt P10828); test: TOX21_TRB_COA_Agonist_Followup_ratio: Tox21 Thyroid Hormone Receptor beta Agonism through Coactivator Recruitment Follow-Up Assay, Ratio (AID 2283963; active = hit-call score of the fitted dose curve at least 0.9, where 1 is the maximum; inactive = score below 0.9)
# Summary of the method: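 GST-TRb LBD 5.0 nM + 0.10% BSA + cpd; add fluorescein-SRC-2 200 nM / Tb anti-GST Ab 2 nM; TR-FRET ex 340, em 520:495; norm DMSO 0%, T3 100%.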
# [6] = biological target: Retinoic acid receptor RXR-alpha (Homo sapiens) (UniProt P19793); test: TOX21_TR_RXR_BLA_Agonist_Followup_ratio: Tox21 Thyroid Hormone Receptor beta Retinoid X Receptor alpha (RXRa) Agonism Beta-lactamase (BLA) Follow-Up Assay, Ratio (AID 2283968)
# Summary of the method: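 RXRa-UAS-bla HEK293T cells (GAL4 beta-lactamase reporter) were treated with compounds at 11 concentrations in triplicate for 16 h at 37C/5% CO2, then loaded with CCF4-AM substrate for 2 h at room temperature; activity is the 460:530 nm ratio versus DMSO baseline.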
# [7] = TOX21_TR_RXR_BLA_Agonist_Followup_viability: Viability Assessment in the Tox21 Thyroid Hormone Receptor beta Retinoid X Receptor alpha (RXRa) Agonism Beta-lactamase (BLA) Follow-Up Assay (AID 2283970)
# Summary of the method: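 RXRa-UAS-bla HEK293T cells seeded at 2,500/well in phenol red-free DMEM with 2% charcoal-stripped FBS, exposed to compound 16h at 37C/5% CO2 in qHTS. Viability read by CellTiter-Glo ATP luminescence; bidirectional fitting against DMSO baseline, signal loss indicating cytotoxicity.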
# [8] = TOX21_PR_BLA_Followup_Antagonist_viability: Viability Assessment in the Tox21 HEK293 Progesterone Receptor (PR) Antagonism Beta-lactamase Follow-Up Assay (AID 2283936);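 note: hits lower the luminescence signal meaning cytotoxicity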
# Summary of the method: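 PR-UAS-bla HEK293T cells (3,000/well, 2% charcoal-stripped FBS) given compound plus R5020 agonist, 16 h at 37C. CellTiter-Glo added after bla read, 30 min at room temperature; luminescence loss indicates cytotoxicity.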
# PGR (gene 5241) [9] = biological target: PGR (gene 5241) (UniProt P06401); test: TOX21_PR_LUC_Followup_Antagonist: Tox21 HEK293 Progesterone Receptor (PR) Antagonism Luciferase Follow-Up Assay (AID 2283938);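 note: curve fitted upward as signal gain over DMSO baseline despite antagonist label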
# Summary of the method: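 Cells are grown 5 days in charcoal-stripped-FBS assay medium, plated, left 5 h, then dosed with compound and incubated 16 h. ONE-Glo reagent is added and luminescence read after 30 min.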
# [10] = TOX21_PR_LUC_Followup_Antagonist_viability: Viability Assessment in the Tox21 HEK293 Progesterone Receptor (PR) Antagonism Luciferase Follow-Up Assay (AID 2283940)
# Summary of the method: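 HEK293-PR-A-luc cells, precultured 5 days in assay medium with 10% charcoal-stripped FBS, were seeded at 3,000 cells/well, treated with compounds in DMSO for 16 h at 37C, and viability was read as cellular ATP by CellTiter-Glo luminescence.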
# [11] = TOX21_PR_LUC_Followup_Agonist_viability: Viability Assessment in the Tox21 HEK293 Progesterone Receptor (PR) Agonism Luciferase Follow-Up Assay (AID 2283941);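 note: loss of signal means cytotoxicity so actives lower viability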
# Summary of the method: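 HEK293-PR-A-luc cells, pre-cultured 5 days in 10% charcoal-stripped FBS, were seeded at 3,000 cells/well, rested 5 h at 37C, then given compound in DMSO for 16 h at 37C. Cellular ATP was read by CellTiter-Glo luminescence; signal loss indicates cytotoxicity.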
# PGR (gene 5241) [12] = biological target: PGR (gene 5241) (UniProt P06401); test: TOX21_PR_LUC_Followup_Agonist: Tox21 HEK293 Progesterone Receptor (PR) Agonism Luciferase Follow-Up Assay (AID 2283937; active = hit-call score of the fitted dose curve at least 0.9, where 1 is the maximum; inactive = score below 0.9)
# Summary of the method: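 HEK293-PR-A-luc cells, pre-cultured 5 days in medium with 10% charcoal-stripped FBS, were seeded at 3,000 cells/well, rested 5 h at 37C, then exposed to compounds 16 h at 37C; luciferase read by ONE-Glo luminescence after 30 min.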
# [13] = biological target: T1, Thyroid hormone receptor alpha (Rattus norvegicus) + Thyroid hormone receptor beta (Rattus norvegicus); test: TOX21_TR_LUC_GH3_Antagonist_Followup: Tox21 GH3 Thyroid Hormone Receptor Antagonism Luciferase Follow-Up Assay (AID 2283942)
# Summary of the method: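 Confirmatory qHTS, antagonist mode: T3 (1.0 nM final) + test cpd, 15 conc, 92 uM–5nM final, GH3 rat pituitary line, 24 h, 37C. Luc reporter, RLU vs DMSO.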
# THRB (gene 7068) [14] = biological target: THRB (gene 7068) (UniProt P10828); test: TOX21_TRB_BLA_Antagonist_Followup_ratio: Tox21 Thyroid Hormone Receptor beta Antagonism Beta-lactamase (BLA) Follow-Up Assay, Ratio (AID 2283958)
# Summary of the method: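 GAL4-DBD/human TRβ-LBD fusion in GeneBLAzer UAS-bla HEK293T cells, 3,000 cells/well in phenol red-free DMEM with 2% charcoal-stripped FBS; compounds at 11 concentrations in triplicate, 18 h at 37C. CCF4-AM substrate 2 h, 460:530 nm ratio relative to DMSO.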
# [15] = TOX21_TRB_BLA_Antagonist_Followup_viability: Viability Assessment in the Tox21 Thyroid Hormone Receptor beta Antagonism Beta-lactamase (BLA) Follow-Up Assay (AID 2283961)
# Summary of the method: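 TRβ-bla HEK293T (human TRβ LBD fused to GAL4 DBD), 3,000 cells/well, 2% charcoal-stripped FBS, phenol red-free medium; 18 h compound exposure, 37C; CellTiter-Glo 30 min RT; luminescence, loss-of-signal readout.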
# THRB (gene 7068) [16] = biological target: THRB (gene 7068) (UniProt P10828); test: TOX21_TRB_COA_Antagonist_Followup_ratio: Tox21 Thyroid Hormone Receptor beta Antagonism through Coactivator Recruitment Follow-Up Assay, Ratio (AID 2283967)
# Summary of the method: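 Test compound was incubated with 5.0 nM GST-TRβ LBD in 0.10% BSA. Then 200 nM fluorescein-SRC-2 peptide and 2 nM terbium anti-GST antibody were added. TR-FRET (520:495 nm) was measured and normalized to DMSO and T3 controls.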
# [17] = biological target: Retinoic acid receptor RXR-alpha (Homo sapiens) (UniProt P19793); test: TOX21_TR_RXR_BLA_Antagonist_Followup_ratio: Tox21 Thyroid Hormone Receptor beta Retinoid X Receptor alpha (RXRa) Antagonism Beta-lactamase (BLA) Follow-Up Assay, Ratio (AID 2283972)
# Summary of the method: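 HEK293T RXRa-bla, 2% charcoal-stripped FBS medium, 16 h compound exposure at 37C, qHTS 11 conc x3. CCF4 FRET ratio ch2/ch1 (460:530), DMSO = baseline, loss-of-signal fit.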
# [18] = TOX21_TR_RXR_BLA_Antagonist_Followup_viability: Viability Assessment in the Tox21 Thyroid Hormone Receptor beta Retinoid X Receptor alpha (RXRa) Antagonism Beta-lactamase (BLA) Follow-Up Assay (AID 2283979)
# Summary of the method: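 Follow-up compounds (11 concentrations, triplicate) were incubated 16 h at 37C/5% CO2 with HEK293T RXRa-bla cells seeded at 2,500/well in charcoal-stripped-serum medium. ATP content by CellTiter-Glo luminescence gave viability; curves fitted in both directions against DMSO.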
# Sequence of Retinoic acid receptor RXR-alpha (Homo sapiens) (P19793 whole entry, looked up, the tested form may be a part): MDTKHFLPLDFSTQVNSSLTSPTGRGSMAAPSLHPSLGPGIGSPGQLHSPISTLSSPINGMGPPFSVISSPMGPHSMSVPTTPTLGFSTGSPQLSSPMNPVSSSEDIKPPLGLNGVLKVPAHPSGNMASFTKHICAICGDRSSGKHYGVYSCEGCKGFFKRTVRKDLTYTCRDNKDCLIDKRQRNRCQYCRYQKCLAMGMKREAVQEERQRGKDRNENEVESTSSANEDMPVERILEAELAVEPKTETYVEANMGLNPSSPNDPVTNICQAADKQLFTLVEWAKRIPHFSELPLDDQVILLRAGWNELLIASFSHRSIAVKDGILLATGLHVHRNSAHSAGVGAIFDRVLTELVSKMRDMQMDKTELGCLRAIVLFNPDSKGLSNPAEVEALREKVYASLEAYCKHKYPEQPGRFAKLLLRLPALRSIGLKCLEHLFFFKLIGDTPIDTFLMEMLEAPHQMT
# Sequence of PGR (gene 5241) (P06401 whole entry, looked up): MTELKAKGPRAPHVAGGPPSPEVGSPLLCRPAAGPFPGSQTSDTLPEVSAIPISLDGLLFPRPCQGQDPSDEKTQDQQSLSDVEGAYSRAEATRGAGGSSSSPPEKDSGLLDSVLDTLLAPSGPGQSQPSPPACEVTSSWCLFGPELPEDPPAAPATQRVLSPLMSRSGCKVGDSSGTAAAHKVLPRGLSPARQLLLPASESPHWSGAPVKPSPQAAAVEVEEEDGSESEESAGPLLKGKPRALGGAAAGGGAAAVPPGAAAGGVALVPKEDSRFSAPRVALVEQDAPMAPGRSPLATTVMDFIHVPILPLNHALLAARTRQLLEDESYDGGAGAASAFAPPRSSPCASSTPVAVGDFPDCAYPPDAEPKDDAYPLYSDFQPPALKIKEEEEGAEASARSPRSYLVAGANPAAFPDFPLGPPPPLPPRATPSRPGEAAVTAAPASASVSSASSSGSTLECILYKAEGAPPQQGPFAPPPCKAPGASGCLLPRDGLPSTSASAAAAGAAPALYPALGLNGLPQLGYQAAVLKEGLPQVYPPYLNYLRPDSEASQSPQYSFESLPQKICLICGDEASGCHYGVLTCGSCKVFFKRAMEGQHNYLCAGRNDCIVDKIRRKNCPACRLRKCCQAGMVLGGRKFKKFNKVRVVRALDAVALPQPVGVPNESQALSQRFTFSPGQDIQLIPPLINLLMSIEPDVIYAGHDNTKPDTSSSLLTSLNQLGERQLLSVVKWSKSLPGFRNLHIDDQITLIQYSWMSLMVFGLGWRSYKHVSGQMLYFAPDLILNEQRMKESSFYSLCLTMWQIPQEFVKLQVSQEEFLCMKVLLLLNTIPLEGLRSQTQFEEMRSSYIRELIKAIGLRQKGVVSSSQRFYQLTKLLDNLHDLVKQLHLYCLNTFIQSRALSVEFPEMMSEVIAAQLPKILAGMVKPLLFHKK
# Sequence of THRA (gene 7067) (P10827 whole entry, looked up, the tested form may be a part): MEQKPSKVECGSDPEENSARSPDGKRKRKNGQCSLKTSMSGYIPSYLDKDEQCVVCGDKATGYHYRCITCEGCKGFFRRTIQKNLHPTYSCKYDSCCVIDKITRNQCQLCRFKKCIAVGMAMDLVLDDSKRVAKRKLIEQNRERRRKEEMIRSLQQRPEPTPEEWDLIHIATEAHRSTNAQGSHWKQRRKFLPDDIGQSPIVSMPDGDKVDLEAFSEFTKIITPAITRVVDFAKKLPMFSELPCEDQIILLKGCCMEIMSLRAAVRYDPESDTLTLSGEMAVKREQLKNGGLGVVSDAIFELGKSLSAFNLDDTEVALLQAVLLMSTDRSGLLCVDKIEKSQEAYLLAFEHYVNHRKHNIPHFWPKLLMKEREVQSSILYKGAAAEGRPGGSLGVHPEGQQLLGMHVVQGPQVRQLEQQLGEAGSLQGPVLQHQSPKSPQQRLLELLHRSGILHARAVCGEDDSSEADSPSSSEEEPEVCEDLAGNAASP
# Sequence of THRB (gene 7068) (P10828 whole entry, looked up, the tested form may be a part): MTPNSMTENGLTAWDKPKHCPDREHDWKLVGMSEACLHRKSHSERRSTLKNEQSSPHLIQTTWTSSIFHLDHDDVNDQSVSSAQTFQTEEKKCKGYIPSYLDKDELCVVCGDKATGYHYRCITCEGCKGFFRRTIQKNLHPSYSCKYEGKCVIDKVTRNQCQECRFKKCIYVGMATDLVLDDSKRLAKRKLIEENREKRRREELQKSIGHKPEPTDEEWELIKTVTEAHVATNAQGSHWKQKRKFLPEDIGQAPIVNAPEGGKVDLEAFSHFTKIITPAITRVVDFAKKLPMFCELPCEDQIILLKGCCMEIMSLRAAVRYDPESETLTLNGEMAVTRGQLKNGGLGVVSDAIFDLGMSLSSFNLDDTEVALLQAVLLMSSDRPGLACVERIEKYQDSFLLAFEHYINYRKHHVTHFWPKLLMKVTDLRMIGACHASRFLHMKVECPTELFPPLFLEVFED
# Sequence of Nucleoli Translocation, AR (gene 367) (P10275 whole entry, looked up): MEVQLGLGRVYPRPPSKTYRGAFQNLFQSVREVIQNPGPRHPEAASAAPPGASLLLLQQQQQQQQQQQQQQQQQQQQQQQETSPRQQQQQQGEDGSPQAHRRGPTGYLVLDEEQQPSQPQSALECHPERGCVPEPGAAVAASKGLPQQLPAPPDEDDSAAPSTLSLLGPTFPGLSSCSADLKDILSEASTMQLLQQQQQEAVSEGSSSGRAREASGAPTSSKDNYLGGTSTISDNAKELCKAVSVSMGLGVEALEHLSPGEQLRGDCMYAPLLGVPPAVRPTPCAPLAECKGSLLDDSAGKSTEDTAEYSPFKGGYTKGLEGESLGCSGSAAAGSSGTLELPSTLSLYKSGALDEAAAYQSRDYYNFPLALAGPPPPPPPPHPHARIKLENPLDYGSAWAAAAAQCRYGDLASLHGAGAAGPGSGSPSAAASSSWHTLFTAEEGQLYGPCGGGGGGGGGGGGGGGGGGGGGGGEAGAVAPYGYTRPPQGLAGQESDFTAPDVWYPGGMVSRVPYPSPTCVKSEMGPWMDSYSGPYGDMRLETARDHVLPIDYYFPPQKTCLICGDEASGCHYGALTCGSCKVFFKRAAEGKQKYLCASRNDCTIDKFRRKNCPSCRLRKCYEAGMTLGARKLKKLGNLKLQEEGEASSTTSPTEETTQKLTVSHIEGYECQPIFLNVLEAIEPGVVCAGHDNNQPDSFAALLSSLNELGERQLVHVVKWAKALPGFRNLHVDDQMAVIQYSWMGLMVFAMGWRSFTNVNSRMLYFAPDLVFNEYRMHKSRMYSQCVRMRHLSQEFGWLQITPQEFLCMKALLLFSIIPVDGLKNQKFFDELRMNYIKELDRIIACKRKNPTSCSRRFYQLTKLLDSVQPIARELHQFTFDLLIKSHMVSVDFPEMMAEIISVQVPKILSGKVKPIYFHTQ
# T1 sequence (P63059 whole entry, looked up): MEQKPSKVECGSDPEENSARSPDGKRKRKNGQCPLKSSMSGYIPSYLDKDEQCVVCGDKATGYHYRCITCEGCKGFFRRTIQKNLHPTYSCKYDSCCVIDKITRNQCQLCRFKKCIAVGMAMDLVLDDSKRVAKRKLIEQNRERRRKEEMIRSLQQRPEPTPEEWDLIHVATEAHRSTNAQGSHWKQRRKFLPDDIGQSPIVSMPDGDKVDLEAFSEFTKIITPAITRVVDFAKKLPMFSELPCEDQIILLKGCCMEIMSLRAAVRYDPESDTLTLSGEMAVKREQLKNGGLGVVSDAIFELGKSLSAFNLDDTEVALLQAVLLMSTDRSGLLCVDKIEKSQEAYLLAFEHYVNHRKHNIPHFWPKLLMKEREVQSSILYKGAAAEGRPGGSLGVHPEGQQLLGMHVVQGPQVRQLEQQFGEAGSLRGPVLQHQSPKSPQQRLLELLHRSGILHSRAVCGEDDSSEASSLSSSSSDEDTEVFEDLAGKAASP
# T1 sequence (P18113 whole entry, looked up): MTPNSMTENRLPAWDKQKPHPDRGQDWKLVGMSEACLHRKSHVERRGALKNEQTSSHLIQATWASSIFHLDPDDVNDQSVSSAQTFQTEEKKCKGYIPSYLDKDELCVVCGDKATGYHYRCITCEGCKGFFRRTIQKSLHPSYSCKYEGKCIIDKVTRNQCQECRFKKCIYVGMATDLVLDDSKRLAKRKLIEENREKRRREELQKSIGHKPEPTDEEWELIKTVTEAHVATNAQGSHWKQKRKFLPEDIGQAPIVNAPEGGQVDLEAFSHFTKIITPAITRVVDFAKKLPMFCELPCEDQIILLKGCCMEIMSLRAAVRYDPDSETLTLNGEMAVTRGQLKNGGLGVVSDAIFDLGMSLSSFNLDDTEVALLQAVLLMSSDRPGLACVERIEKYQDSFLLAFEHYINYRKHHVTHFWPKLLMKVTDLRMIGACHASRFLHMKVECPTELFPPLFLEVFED
compound,measurement,setting,value
CCNc1nc(Cl)nc(NC(C)(C)C)n1,outcome,[1],inactive
CC1(C)CN=C(NN=C(/C=C/c2ccc(C(F)(F)F)cc2)/C=C/c2ccc(C(F)(F)F)cc2)NC1,AC50,[1],9.92 µM (active)
O=P(OCC(Br)CBr)(OCC(Br)CBr)OCC(Br)CBr (stereo unspecified),outcome,[1],inactive
CC(C)(C)N(NC(=O)c1ccc(Cl)cc1)C(=O)c1ccccc1,outcome,[1],inactive
COC(=O)C(F)(F)C(F)(F)OC(F)(C(F)(F)F)C(F)(F)OC(F)=C(F)F (stereo unspecified),AC50,DIO1 (gene 1733),0.494 µM (active)
CCN(CC)c1ccccc1,outcome,[1],inactive
CCCCN(CC)C(=O)SCCC,outcome,[1],inactive
CCC1(c2ccccc2)C(=O)N=C(O)NC1=O (stereo unspecified),outcome,[2],inactive
same,outcome,THRA (gene 7067),inactive
same,outcome,THRB (gene 7068) [3],inactive
same,outcome,[4],inactive
same,outcome,THRB (gene 7068) [5],inactive
same,outcome,[6],inactive
same,outcome,[7],inactive
Clc1ccc(Oc2ccccc2)cc1,outcome,[1],inactive
O=C(O)C(Cl)Cl,outcome,[2],inactive
same,outcome,THRA (gene 7067),inactive
same,outcome,THRB (gene 7068) [3],inactive
same,outcome,[4],inactive
same,outcome,THRB (gene 7068) [5],inactive
same,outcome,[6],inactive
same,outcome,[7],inactive
O=S1(=O)OCC2C(CO1)C1(Cl)C(Cl)=C(Cl)C2(Cl)C1(Cl)Cl (stereo unspecified),outcome,[8],inactive
same,AC50,PGR (gene 5241) [9],27.1 µM (active)
same,outcome,[10],inactive
same,outcome,[11],inactive
[N-]=[N+]=[N-],outcome,[1],inactive
ClC1=C(Cl)C2(Cl)C3C(Cl)C(Cl)CC3C1(Cl)C2(Cl)Cl (stereo unspecified),AC50,[1],11.5 µM (active)
CCCCC(CC)COP(=O)(Oc1ccccc1)Oc1ccccc1 (stereo unspecified),outcome,[1],inactive
CCCCCCCc1ccc(O)cc1,AC50,DIO1 (gene 1733),77 µM (active)
same,AC50,[1],60.7 µM (active)
c1cc2c3c(cccc3c1)CC2,outcome,[1],inactive
CO/N=C(/C(=O)OC)c1ccccc1COc1ccccc1C,outcome,[8],inactive
same,outcome,PGR (gene 5241) [12],inactive
same,AC50,PGR (gene 5241) [9],31.5 µM (active)
same,AC50,[13],9.33 µM (active)
same,AC50,THRB (gene 7068) [14],23.1 µM (active)
same,outcome,[15],inactive
same,outcome,THRB (gene 7068) [16],inactive
same,outcome,[17],inactive
same,outcome,[18],inactive
same,outcome,[1],inactive
ClC(Cl)=C(c1ccc(Cl)cc1)c1ccccc1Cl,AC50,[1],50 µM (active) and 9.92 µM (active)
CCOP(=S)(Oc1ccc([N+](=O)[O-])cc1)c1ccccc1 (stereo unspecified),outcome,[8],inactive
same,AC50,PGR (gene 5241) [9],7.8 µM (active)
same,outcome,[11],inactive
C=CC(=O)OCC(F)(F)C(F)F,AC50,DIO1 (gene 1733),19.8 µM (active)
CC(Cc1ccc(OCC(=O)O)cc1)NCC(O)c1csc(C(F)(F)F)n1 (stereo unspecified),outcome,[2],inactive
same,outcome,THRA (gene 7067),inactive
same,outcome,[4],inactive
same,outcome,THRB (gene 7068) [5],inactive
same,outcome,[6],inactive
same,outcome,[7],inactive
CCOP(=S)(OCC)SCSc1ccc(Cl)cc1,outcome,[8],inactive
same,AC50,PGR (gene 5241) [9],20.4 µM (active)
O=c1ssc(Cl)c1Cl,AC50,DIO1 (gene 1733),0.149 µM (active)
